Measurements: the supplement of paper PMC4466140

Legend:
Experiment in all cases: SPOT peptide array binding signal intensity (averaged, normalized) (arbitrary units (background-subtracted, floor 0; scale differs between SH3 domains)); higher = stronger binding of the SH3 domain to the peptide
AgAbp1 = molecular target: AgAbp1
In short: (§1)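 Cellulose membranes carried synthetic 15-mer peptides with cysteines swapped for serines. These were incubated overnight at 4°C with 10 μg/ml of GST-fused SH3 domains from four yeast species in TBS-based blocking buffer. Binding signal, detected with anti-GST antibody and quantified in Genespotter, is the normalized, background-subtracted spot intensity averaged over replicates, in arbitrary units specific to each domain.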

AgBbc1 = molecular target: AgBbc1
In short: as §1

AgBem1-D1 = molecular target: AgBem1-D1
In short: as §1

AgBzz1-D1 = molecular target: AgBzz1-D1
In short: as §1

AgBzz1-D2 = molecular target: AgBzz1-D2
In short: as §1

AgCyk3 = molecular target: AgCyk3
In short: as §1

AgFus1 = molecular target: AgFus1
In short: as §1

AgHof1 = molecular target: AgHof1
In short: as §1

AgHse1 = molecular target: AgHse1
In short: as §1

AgLsb1 = molecular target: AgLsb1
In short: as §1

AgLsb4 = molecular target: AgLsb4
In short: as §1

AgMyo5 = molecular target: AgMyo5
In short: as §1

AgNbp2 = molecular target: AgNbp2
In short: as §1

AgRvs167 = molecular target: AgRvs167
In short: as §1

AgSho1 = molecular target: AgSho1
In short: as §1

AgSla1-D1-D2 = molecular target: AgSla1-D1-D2
In short: as §1

AgSla1-D3 = molecular target: AgSla1-D3
In short: as §1

CaAbp1-D1 = molecular target: CaAbp1-D1
In short: as §1

CaAbp1-D2 = molecular target: CaAbp1-D2
In short: as §1

CaBbc1 = molecular target: CaBbc1
In short: as §1

CaBem1-D1 = molecular target: CaBem1-D1
In short: as §1

CaBzz1-D1 = molecular target: CaBzz1-D1
In short: as §1

CaBzz1-D2 = molecular target: CaBzz1-D2
In short: as §1

CaCyk3 = molecular target: CaCyk3
In short: as §1

CaFus1 = molecular target: CaFus1
In short: as §1

CaHof1 = molecular target: CaHof1
In short: as §1

CaHse1 = molecular target: CaHse1
In short: as §1

CaLsb1 = molecular target: CaLsb1
In short: as §1

CaLsb4 = molecular target: CaLsb4
In short: as §1

CaMyo5 = molecular target: CaMyo5
In short: as §1

CaNbp2 = molecular target: CaNbp2
In short: as §1

CaRvs167 = molecular target: CaRvs167
In short: as §1

CaRvs167-3 = molecular target: CaRvs167-3
In short: as §1

CaSho1 = molecular target: CaSho1
In short: as §1

CaSla1-D1-D2 = molecular target: CaSla1-D1-D2
In short: as §1

CaSla1-D3 = molecular target: CaSla1-D3
In short: as §1

ScAbp1 = molecular target: ScAbp1
In short: as §1

ScBbc1 = molecular target: ScBbc1
In short: as §1

ScBem1-D1 = molecular target: ScBem1-D1
In short: as §1

ScBzz1-D1 = molecular target: ScBzz1-D1
In short: as §1

ScBzz1-D2 = molecular target: ScBzz1-D2
In short: as §1

ScCyk3 = molecular target: ScCyk3
In short: as §1

ScFus1 = molecular target: ScFus1
In short: as §1

ScHof1 = molecular target: ScHof1
In short: as §1

ScHse1 = molecular target: ScHse1
In short: as §1

ScLsb1 = molecular target: ScLsb1
In short: as §1

ScLsb2 = molecular target: ScLsb2
In short: as §1

ScLsb3 = molecular target: ScLsb3
In short: as §1

ScLsb4 = molecular target: ScLsb4
In short: as §1

ScMyo3 = molecular target: ScMyo3
In short: as §1

ScMyo5 = molecular target: ScMyo5
In short: as §1

ScNbp2 = molecular target: ScNbp2
In short: as §1

ScPex13 = molecular target: ScPex13
In short: as §1

ScRvs167 = molecular target: ScRvs167
In short: as §1

ScSho1 = molecular target: ScSho1
In short: as §1

ScSla1-D1-D2 = molecular target: ScSla1-D1-D2
In short: as §1

ScSla1-D3 = molecular target: ScSla1-D3
In short: as §1

SpAbp1-D1 = molecular target: SpAbp1-D1
In short: as §1

SpBbc1 = molecular target: SpBbc1
In short: as §1

SpBzz1-D1 = molecular target: SpBzz1-D1
In short: as §1

SpBzz1-D2 = molecular target: SpBzz1-D2
In short: as §1

SpCyk3 = molecular target: SpCyk3
In short: as §1

SpHof1 = molecular target: SpHof1
In short: as §1

SpHof1-2 = molecular target: SpHof1-2
In short: as §1

SpHof1-3 = molecular target: SpHof1-3
In short: as §1

SpHse1 = molecular target: SpHse1
In short: as §1

SpLsb1 = molecular target: SpLsb1
In short: as §1

SpLsb4 = molecular target: SpLsb4
In short: as §1

SpMyo1 = molecular target: SpMyo1
In short: as §1

SpNbp2 = molecular target: SpNbp2
In short: as §1

SpPex13 = molecular target: SpPex13
In short: as §1

SpRvs167 = molecular target: SpRvs167
In short: as §1

SpSla1-D1-D2 = molecular target: SpSla1-D1-D2
In short: as §1

SpSla1-D3 = molecular target: SpSla1-D3
In short: as §1

Binder: DKSRPPRPPPKPLHL
- SPOT peptide array binding signal intensity (AgAbp1): 1130
- SPOT peptide array binding signal intensity (AgBbc1): 193
- SPOT peptide array binding signal intensity (AgBem1-D1): ≤ 0
- SPOT peptide array binding signal intensity (AgBzz1-D1): 256
- SPOT peptide array binding signal intensity (AgBzz1-D2): 134
- SPOT peptide array binding signal intensity (AgCyk3): ≤ 0
- SPOT peptide array binding signal intensity (AgFus1): 0.5
- SPOT peptide array binding signal intensity (AgHof1): 14.2
- SPOT peptide array binding signal intensity (AgHse1): ≤ 0
- SPOT peptide array binding signal intensity (AgLsb1): 1.5
- SPOT peptide array binding signal intensity (AgLsb4): 15
- SPOT peptide array binding signal intensity (AgMyo5): 62.2
- SPOT peptide array binding signal intensity (AgNbp2): 62.5
- SPOT peptide array binding signal intensity (AgRvs167): 1.33
- SPOT peptide array binding signal intensity (AgSho1): 250
- SPOT peptide array binding signal intensity (AgSla1-D1-D2): ≤ 0
- SPOT peptide array binding signal intensity (AgSla1-D3): 9
- SPOT peptide array binding signal intensity (CaAbp1-D1): 782
- SPOT peptide array binding signal intensity (CaAbp1-D2): 1940
- SPOT peptide array binding signal intensity (CaBbc1): 334
- SPOT peptide array binding signal intensity (CaBem1-D1): 120
- SPOT peptide array binding signal intensity (CaBzz1-D1): 2800
- SPOT peptide array binding signal intensity (CaBzz1-D2): 578
- SPOT peptide array binding signal intensity (CaCyk3): 34.5
- SPOT peptide array binding signal intensity (CaFus1): ≤ 0
- SPOT peptide array binding signal intensity (CaHof1): 0.5
- SPOT peptide array binding signal intensity (CaHse1): 63.2
- SPOT peptide array binding signal intensity (CaLsb1): ≤ 0
- SPOT peptide array binding signal intensity (CaLsb4): 471
- SPOT peptide array binding signal intensity (CaMyo5): 0.5
- SPOT peptide array binding signal intensity (CaNbp2): 56
- SPOT peptide array binding signal intensity (CaRvs167): 5.33
- SPOT peptide array binding signal intensity (CaRvs167-3): 2
- SPOT peptide array binding signal intensity (CaSho1): 5.5
- SPOT peptide array binding signal intensity (CaSla1-D1-D2): 458
- SPOT peptide array binding signal intensity (CaSla1-D3): 14.2
- SPOT peptide array binding signal intensity (ScAbp1): 516
- SPOT peptide array binding signal intensity (ScBbc1): 14.5
- SPOT peptide array binding signal intensity (ScBem1-D1): ≤ 0
- SPOT peptide array binding signal intensity (ScBzz1-D1): 118
- SPOT peptide array binding signal intensity (ScBzz1-D2): 3
- SPOT peptide array binding signal intensity (ScCyk3): ≤ 0
- SPOT peptide array binding signal intensity (ScFus1): ≤ 0
- SPOT peptide array binding signal intensity (ScHof1): 0.5
- SPOT peptide array binding signal intensity (ScHse1): ≤ 0
- SPOT peptide array binding signal intensity (ScLsb1): 210
- SPOT peptide array binding signal intensity (ScLsb2): ≤ 0
- SPOT peptide array binding signal intensity (ScLsb3): 1660
- SPOT peptide array binding signal intensity (ScLsb4): 11
- SPOT peptide array binding signal intensity (ScMyo3): 170
- SPOT peptide array binding signal intensity (ScMyo5): 306
- SPOT peptide array binding signal intensity (ScNbp2): 244
- SPOT peptide array binding signal intensity (ScPex13): 669
- SPOT peptide array binding signal intensity (ScRvs167): 47.7
- SPOT peptide array binding signal intensity (ScSho1): 379
- SPOT peptide array binding signal intensity (ScSla1-D1-D2): 83
- SPOT peptide array binding signal intensity (ScSla1-D3): ≤ 0
- SPOT peptide array binding signal intensity (SpAbp1-D1): 1120
- SPOT peptide array binding signal intensity (SpBbc1): ≤ 0
- SPOT peptide array binding signal intensity (SpBzz1-D1): 684
- SPOT peptide array binding signal intensity (SpBzz1-D2): 1.5
- SPOT peptide array binding signal intensity (SpCyk3): 1
- SPOT peptide array binding signal intensity (SpHof1): ≤ 0
- SPOT peptide array binding signal intensity (SpHof1-2): ≤ 0
- SPOT peptide array binding signal intensity (SpHof1-3): 90.8
- SPOT peptide array binding signal intensity (SpHse1): 16.8
- SPOT peptide array binding signal intensity (SpLsb1): 362
- SPOT peptide array binding signal intensity (SpLsb4): 746
- SPOT peptide array binding signal intensity (SpMyo1): 466
- SPOT peptide array binding signal intensity (SpNbp2): ≤ 0
- SPOT peptide array binding signal intensity (SpPex13): ≤ 0
- SPOT peptide array binding signal intensity (SpRvs167): 276
- SPOT peptide array binding signal intensity (SpSla1-D1-D2): ≤ 0
- SPOT peptide array binding signal intensity (SpSla1-D3): ≤ 0
